Results with a measured potency or affinity are listed apart. Calls of active or inactive are those of the source.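 Rule for the calls: active = cell killing whose fitted half-effect concentration is at most twice the top valid dose tested; inconclusive = flat curve with 30 to 70% killing, or a poor fit; inactive = effect in the rising direction, plus the rest.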
Assay: A549 cell cytotoxicity, dose response, cytotoxicity control, ATP luminescence, cherry-pick, set 2 (AID 1053124);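 note: 0% = neutral control wells and -100% = mitoxantrone 10 µM positive control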
Details: A549 viability, ATP luminescence (CellTiter-Glo), 72 h; series mostly up to 26 µM; activity change, negative = cytotoxicity: at the top concentration
In the case of COCCNC(=O)c1cc2c(=O)n3cccc(C)c3nc2n(Cc2ccncc2)c1=N, the “activity change, negative = cytotoxicity” value is reported as -13.4% (inactive). In the case of Cc1noc(C)c1S(=O)(=O)N(CC(=O)N1CCCCCC1)c1ccc(C(C)C)cc1, the “activity change, negative = cytotoxicity” value is reported as -14.1% (inactive). With N=c1oc2cc(O)ccc2cc1C(=O)Nc1nc2ccccc2s1 the “activity change, negative = cytotoxicity” value was -10.5% (inactive). For O=[N+]([O-])c1cccc(-c2n[nH]c(=S)n2-c2ccc(Br)cc2)c1, the “activity change, negative = cytotoxicity” value was -10.6% (inactive). In the case of O=c1[nH]c2ccccc2nc1/C=C/c1ccccc1, the “activity change, negative = cytotoxicity” value is reported as -12.7% (inactive). For COCCN1C=C(C(=O)OC)C(c2ccc(Cl)cc2)C(C(=O)OC)=C1, the “activity change, negative = cytotoxicity” value was -8.61% (inactive). With Cc1ccc2[nH]c3ccccc3c(=O)c2c1 the “activity change, negative = cytotoxicity” value was -6.97% (inactive). For CCOc1ccc(NC(=O)CN(C)C(=O)CCCNC(=O)c2ccc(Cl)cc2)cc1OCC, the “activity change, negative = cytotoxicity” value was -3.8% (inactive). With Cc1c(C(=O)NCc2ccc3c(c2)OCCO3)sc(=O)n1Cc1ccccc1F the “activity change, negative = cytotoxicity” value was -0.515% (inactive). For Cc1cccn2c(=O)c3cc(C(=O)NCc4ccc(F)cc4)c(=N)n(CCCN4CCOCC4)c3nc12, the “activity change, negative = cytotoxicity” value was -12% (inactive). With CN1CCc2c(sc(NC(=O)Cc3ccccc3)c2C#N)C1 the “activity change, negative = cytotoxicity” value was -5.87% (inactive). With CC1CC(C)CN(CCCNC(=O)CCC(=O)N2CC(C)Oc3ccccc32)C1 (stereo not drawn) the “activity change, negative = cytotoxicity” value was -7.74% (inactive). In the case of Cc1cc(=O)oc2cc(OC(=O)c3cncc(Br)c3)ccc12, the “activity change, negative = cytotoxicity” value is reported as -8.82% (inactive). For CN1c2ccc(Cl)cc2C(=O)NC1C1CC=CCC1 (stereo not drawn), the “activity change, negative = cytotoxicity” value was -0.754% (inactive). With Cc1oc(/N=C/c2ccc(F)cc2)c(C#N)c1C the “activity change, negative = cytotoxicity” value was 0.872% (inactive). With COc1cc(C(=O)OCC(C)=O)cc(NC(=O)c2ccco2)c1OC the “activity change, negative = cytotoxicity” value was -0.686% (inactive). For N=c1c(C(=O)NCC2CCCO2)cc2c(=O)n3ccccc3nc2n1Cc1ccc(Cl)cc1 (stereo not drawn), the “activity change, negative = cytotoxicity” value was -16.8% (inactive). In the case of CCOc1ccc2nc(NCCCNS(=O)(=O)c3ccc(C)cc3)c(C#N)cc2c1, the “activity change, negative = cytotoxicity” value is reported as -3.55% (inactive). In the case of N#CC1=C(N)OC2=C(C(=O)CCC2)C1c1cc2c(cc1Br)OCO2 (stereo not drawn), the “activity change, negative = cytotoxicity” value is reported as 2.47% (inactive). In the case of Cc1cccn2c(=O)c(/C=C(\C#N)C(N)=O)c(Oc3ccccc3)nc12, the “activity change, negative = cytotoxicity” value is reported as 6.25% (inactive). In the case of COc1ccc(C(=O)Oc2cc(N)n(S(=O)(=O)c3ccccc3)n2)cc1, the “activity change, negative = cytotoxicity” value is reported as 7.59% (inactive). With CCOc1ccc(C(=O)c2cc3ccc(O)cc3oc2=O)cc1 the “activity change, negative = cytotoxicity” value was -0.025% (inactive). With CC(=O)Oc1ccc(C(=O)Nc2cc(C)on2)cc1 the “activity change, negative = cytotoxicity” value was 1.55% (inactive).
